In PubChem BioAssay AID2501 (Southern Research Specialized Biocontainment Screening …, 2010):
The campaign covered roughly 2,200 compounds. About 1,200 (55%) were called active. So high a share suggests a set chosen from earlier hits. The list shows a part of the results. Unmarked numbers belong to inactive results. Cut-off not given; nearly all actives show IC50 up to about 92 µM.

assay: counter assay for TAg ATPase ADP read-out – biochemical, ADP-Hunter, fluorescence, counter-screen (AID 2501); conditions: series mostly up to 100 µM;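 further: purified T antigen ATPase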;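 on inhibition: 0% = enzyme with vehicle and 100% = reference inhibitor wells; higher means more inhibition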

SMILES | IC50 | inhibition
Cc1cc(OCC(=O)N(C)c2ccccc2)cc2c1C(=O)CC(C)(C)O2 | inactive | –
Cc1nonc1C1CCCN1C(=O)c1cc(COc2ccc(F)cc2F)on1 (stereo not drawn) | inactive | –
Cc1cccc(N=C2NC(=O)/C(=C/C=C/c3ccco3)S2)c1 | inactive | –
O=C1c2ccccc2NC2(CCCCC2)N1c1ccc(O)cc1 | 5.01 µM (active) | –
Cc1ccc(NC(=O)CSc2nc3ccccc3c(=O)n2CCCC(=O)NCCCN2CCOCC2)cc1C | inactive | –
CCN(CCNC(=O)C1CCCN(Cc2nc(-c3ccc(OC)cc3)oc2C)C1)c1ccccc1 (stereo not drawn) | inactive | –
CCCCn1nc(NS(=O)(=O)c2cccc3nonc23)c2cc3cccc(C)c3nc21 | 20.5 µM (active) | –
CCOc1cc(/C=C2\C(=N)N3N=C(S(=O)(=O)CC)SC3=NC2=O)ccc1OC(=O)c1ccco1 | – | 8.45% [at 6.25 µM]
NS(=O)(=O)c1ccc(N=Nc2c[nH]c(=O)c(O)c2)cc1 | 7.75 µM (active) | –
NC(=O)[C@@H]1CCCCNc2c(I)cc([N+](=O)[O-])cc2C(=O)N[C@@H](CCC(=O)O)C(=O)N[C@@H](CO)C(=O)N1 | inactive | –
CCS(=O)(=O)c1ncc(Cl)c(C(=O)Nc2ccc(S(=O)(=O)N3CCCC(C)C3)cc2)n1 (stereo not drawn) | inactive | –
COc1ccc(S(=O)(=O)c2c(N)n(Cc3ccco3)c3nc4ccccc4nc23)cc1 | inactive | –
CN(CC(=O)Nc1ccccc1Br)C(=O)c1cc(S(=O)(=O)N(C)C)ccc1N1CCCC1 | inactive | –
O=c1cc(CN2CCN(c3ccc(O)cc3)CC2)nc2scc(-c3ccccc3)n12 | 9.38 µM (active) | –
O=C(CN1CCN(S(=O)(=O)c2ccc(F)cc2)CC1)c1ccc(O)c(O)c1 | 7.5 µM (active) | –
CCn1c(SCC(=O)Nc2ccccc2C)nnc1-c1ccccc1O | inactive | –
Cc1nc2cc(NCc3nc4ccccc4n3Cc3ccccc3)ccc2n1C | inactive | –
O=c1nc2s/c(=C\c3ccco3)c(=O)n2nc1Cc1ccccc1 | inactive | –
CN1CCc2[nH]c3ccc(C(=O)NN)cc3c2C1 | inactive | –
COc1cc(/C=N/Nc2nc(N3CCCC3)nc(N3CCCC3)n2)ccc1O | 6.61 µM (active) | –
NNC(=O)c1sc2nc(N3CCOCC3)c3c(c2c1N)CCCC3 | 36.6 µM (active) | –
Cn1ccnc1SCC(=O)Nc1cccc(C(F)(F)F)c1 | inactive | –
C=CCSc1nc(N)c(NC(=O)c2ccco2)c(=O)[nH]1 | inactive | –
COc1cc(SC)ccc1C(=O)N1CCN(c2ccc(O)cc2)CC1 | 5.86 µM (active) | –
CCOc1cc(/C=C2/N=C(C)C(C(=O)OC)=C2O)ccc1O | 3.91 µM (active) | –
COC(=O)CCC(=O)OC1(C)C(=O)C=C2C=C3CCCN3C=C2C1=O (stereo not drawn) | inactive | –
Oc1ccccc1C(=S)N1CCCCCC1 | 13.9 µM (active) | –
O=[N+]([O-])c1c(Nc2cccc(O)c2)cc(Cl)c2nonc12 | inactive | –
